The list is not random: actives were taken first. Their share in the collection is about 7.4%.
SMN2 splice enh = qHTS Assay for Enhancers of SMN2 Splice Variant Expression; HEK293 SMN2-luciferase splicing reporter, luminescence, 30-36 h; Potency, µM (highest dose often 46.1 µM), for inactives: at the highest dose activity change, positive = activation, actives largely listed as activators; actives 2.8% (n = 210,000); AID 1458, 2008; further: % of control where 0% means no effect; nearly all actives have a fitted effect of over 55% in size
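qHTS luciferase splicing reporter: luminescence rises when SMN2 exon 7 is included in transfected HEK293 cells. Compound exposure lasted 30-36 h at 37C, with 4.5 mM final sodium butyrate as control, followed by a ONE-Glo read.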
FLuc modulator = qHTS profiling assay for firefly luciferase inhibitor/activator using purifed enzyme and Km concentrations of substrates (counterscreen for miR-21 project); Luciferin 4-monooxygenase (Photinus pyralis), P08659; purified FLuc, Km substrates, luminescence inhibition; Potency, µM (highest dose often 57.5 µM), without a hit: at the highest dose activity change, negative = inhibition, hits mostly inhibitors; actives 6.9% (n = 360,000);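 further: plate controls were vehicle for no effect and reference inhibitor for full effect; nearly all actives have a fitted effect of over 55% in size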
Target sequence (P08659 whole entry, looked up): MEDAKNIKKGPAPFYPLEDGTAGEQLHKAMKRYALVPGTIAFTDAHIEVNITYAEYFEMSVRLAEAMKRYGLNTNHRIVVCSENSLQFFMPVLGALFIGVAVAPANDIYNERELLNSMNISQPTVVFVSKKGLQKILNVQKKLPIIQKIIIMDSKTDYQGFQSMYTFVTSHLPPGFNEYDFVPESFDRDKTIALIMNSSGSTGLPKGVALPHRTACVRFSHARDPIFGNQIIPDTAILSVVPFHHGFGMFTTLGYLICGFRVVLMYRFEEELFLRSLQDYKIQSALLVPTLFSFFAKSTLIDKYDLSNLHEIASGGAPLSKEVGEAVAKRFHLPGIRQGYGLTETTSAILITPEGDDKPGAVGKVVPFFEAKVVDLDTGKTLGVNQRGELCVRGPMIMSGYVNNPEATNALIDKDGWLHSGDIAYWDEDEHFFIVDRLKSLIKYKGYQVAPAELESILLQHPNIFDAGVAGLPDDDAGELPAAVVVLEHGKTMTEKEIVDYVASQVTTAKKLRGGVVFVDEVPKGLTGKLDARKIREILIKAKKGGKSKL
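Purified P. pyralis luciferase, 10 nM final, with Km-level 10 uM D-luciferin and 10 uM ATP in 50 mM Tris acetate pH 7.5, 10 mM Mg acetate, 0.01% Tween-20, 0.05% BSA; 6-point qHTS titration about 60 µM downward; luminescence read.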
Rab9 promoter act = qHTS Assay for Rab9 Promoter Activators | Huh7 Rab9 promoter-luciferase reporter, luminescence, 24 h | AID 485297, 2010 | actives 2.8% (n = 320,000) | Potency, µM (highest dose often 9.22 µM), for inactives: at the highest dose activation, negative = inhibition, actives largely listed as activators; further: % of control where 0% means no effect; nearly all actives have a fitted effect of over 60% in size
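Cell-based reporter: Huh7 stable for Rab9 promoter-driven luciferase, plated in reduced-serum medium with 10% FBS at 1500 cells/well, compound-treated 24 h at 37 °C, luminescence read after 10 min reagent.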
ELG1 genotox = qHTS screen for small molecules that induce genotoxicity in human embryonic kidney (HEK293T) cells expressing luciferase-tagged ELG1 | HEK293T ELG1-luciferase reporter, luminescence, 16 h | Potency, µM (series often up to 46 µM), for the others: at the top dose activity change, positive = activation, hits mostly activators | actives 1.3% (n = 330,000) | AID 504466, 2011; further: % of control where 0% means no effect; nearly all actives have a fitted effect of over 60% in size
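After overnight (16 hr) compound treatment at 37 °C, ELG1-luciferase HEK293T cells were lysed with ONE-Glo; luminescence quantified 30 min later at room temperature.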
NPC1 promoter act = qHTS Assay for NPC1 Promoter Activators | Huh7 NPC1 promoter luciferase reporter, 24 h | AID 485313, 2010 | Potency, µM (top dose mostly 9.22 µM), inactives show at the top dose activation, actives largely listed as activators | actives 2.4% (n = 320,000); further: % of control where 0% means no effect; nearly all actives have a fitted effect of over 60% in size
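Luminescence from an NPC1 promoter-driven luciferase reporter in stably transfected Huh7 cells was measured after 24 h compound treatment at 37 °C, followed by 10 min ambient incubation with luciferase detection reagent.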
* hit, by the source's call; ? = inconclusive; . = no result shown; [ ] = remark or other dose. The call rests on the fitted dose curve; in most records, active means well fitted curve in the direction sought with a large enough effect; inconclusive means small, poorly fitted or top-dose-only effect, or another doubt; inactive means no such curve, though single readings can be large; an effect the other way counts as inactive or inconclusive. Potency means the concentration at half of the fitted maximal effect.

SMILES	SMN2 splice enh	FLuc modulator	Rab9 promoter act	ELG1 genotox	NPC1 promoter act
COc1cccc(CC(=O)N2CCc3nc(-c4ccc(OC)cc4C)c4c(c3C2)CO[C@@H](c2ccccc2)C4)c1	3.9%[9.22 µM]	.	.	.	.
O=C(O)CCn1cc(/C=C/C(=O)c2ccc(Cl)cc2)c(-c2ccc(Br)cc2)n1	.	-0.2%	-11.1%	-2.8%	-11.4%
COc1ccc(C(=O)NC(=O)Nc2cc(C)ccn2)cc1	.	0.19µM*	0.794µM*	?	0.794µM*
CCOC(=O)C1CCN(C(=O)c2ccc3c(c2)NC(=O)/C(=C/c2ccccc2)S3)CC1	.	-16.4%	-4.9%	-3.9%	-5.8%
CC(C)(O)CC[C@@H](O)[C@](C)(O)C1CC[C@@]2(O)C3=CC(=O)[C@]4(O)C[C@@H](O)[C@@H](O)C[C@]4(C)C3CC[C@]12C (stereo partly specified)	.	-0.1%	12.7%	-0.6%	-2.0%
CCOC(=O)Cc1csc(NC(=O)c2ccc(Cl)s2)n1	.	?	1.2%	13.2%	-11.0%
O=C(/C=C/c1ccc2c(c1)OCCCO2)c1ccc2ccccc2c1O	-34.3%	2.69µM*	?	?	3.16µM*
O=C(Nc1nc(-c2cccs2)cs1)c1ccc([N+](=O)[O-])o1	.	?	6.3%	2.4%	19.2%
CC(=O)n1c2ccccc2c2nc3ccccc3nc21	.	?	2.82µM*	?	3.16µM*
CCN(CC)c1ccc(-c2nc3cnccc3n2C)cc1	?	4.78µM*	3.98µM*	?	3.98µM*
O=C(CSc1cccc[n+]1[O-])Nc1cc2c(cc1Cl)C(=O)c1ccccc1C2=O	11.2µM*	10.7µM*	?	15.8%	?
COC(=O)C1=C(C(=O)OC)[C@@H]2Nc3ccccc3[C@@]23C[C@@H](C(=O)OC)N(S(=O)(=O)c2ccc(OC)cc2)C3=N1	14.7%[9.22 µM]	.	.	.	.
O=C(Cc1sc(-c2ccccc2)nc1-c1ccccc1)Nc1ccccc1	11.7%	-19.1%	-3.9%	5.7%	-0.1%
CCC(C)C(=O)Nc1nnc(-c2cccs2)s1 (stereo unspecified)	5.8%	?	3.55µM*	?	?
COCc1nn2c(N)c(-c3ccccc3)cnc2c1-c1ccccc1	.	0.849µM*	2.82µM*	?	2.82µM*
CCn1nc(C)cc1C(=O)N1CCc2c([nH]c3ccccc23)C1c1cc(F)ccc1F (stereo unspecified)	.	21.3µM*	?	?	?
O=C(Nc1ccc2c(c1)oc1ccccc12)c1ccc2c(c1)OCO2	11.0%	?	?	?	?
O=C(NC1CCS(=O)(=O)C1)c1ccc(-c2ccc(Br)cc2)o1 (stereo unspecified)	-32.2%	?	5.5%	5.0%	5.4%
Brc1ccccc1-n1ncc2c1ncn1nc(Cc3ccccc3)nc21	21.6%	16.9µM*	.	.	.
Cc1ccc(C(=O)N2CCN(S(=O)(=O)N3CCCCCC3)CC2)cc1	.	1.1%	1.7%	-6.6%	-8.1%
COC(=O)c1sccc1NC(=O)Nc1cccc(C(C)=O)c1	.	7.57µM*	1.1%	0.5%	2.5%
O=C1CCCN1CCCNc1ncnc2c1cnn2-c1ccc(Cl)cc1	-35.2%	16.9µM*	?	18.4µM*	?
CCOc1ccc(NC(=O)c2ccc(N)cc2)cc1	?	9.53µM*	?	?	?
N/C(=N\OC(=O)CCCc1ccccc1)c1ccccc1	.	4.78µM*	17.0%	?	8.6%
Cc1cc2ncc(-c3ccc(Cl)cc3)c(N)n2n1	12.6µM*	9.53µM*	3.98µM*	14.6µM*	?
Nc1nnc(SCCOc2cccc(Br)c2)s1	-2.3%	?	14.4%	8.9%	12.5%
